Reference: PubChem BioAssay (Tox21)
Values without a mark were called inactive. Records with an inconclusive call do not appear. Entries that show only a call come without a potency. Active and inactive are the calls of the source. Unless noted, calls follow the shape of the dose curve; as a rule, active = well fitted curve in the direction sought with a large enough effect in the repeat runs; inconclusive = weak or mixed curves; inactive = no such curve, though single readings can be large; an effect the other way counts as inactive or inconclusive.

How the values were obtained:
[1] = qHTS assay to identify small molecule antagonists of the estrogen related receptor (ERR) signaling pathway from Tox21 library - cell viability counter screen (AID 1224834); also: nearly all actives have a fitted effect of over 30% in size; also: potency is read from the fitted curve at half-maximal effect
In short: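 Compounds in DMSO were pinned onto ERR cells that had been incubated for 6 h, and the plates were held at 37 C for 17.5 h. CellTiter-Fluor reagent was then added and fluorescence was measured after 30 min.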

[2] = qHTS assay to identify small molecule agonists of the constitutive androstane receptor (CAR) signaling pathway - cell viability counter screen (AID 1224836); also: nearly all actives have a fitted effect of over 45% in size; also: potency is read from the fitted curve at half-maximal effect
In short: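 Double-stable HepG2 hepatoma cells (hCAR plus CYP2B6-2.2kb) are treated for 23 h at 37 C with test compounds in 15-point concentration series. PK11195 at 0.75 uM final is co-added. Cell viability is quantified by CellTiter-Fluor.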

[3] = qHTS assay to identify small molecule antagonists of the estrogen related receptor signaling pathway with the pleiotropic PPARgamma coactivator (PGC) from Tox21 10K library - cell viability counter screen (AID 1224840; active = well fitted cell-killing curve with a large enough effect in the repeat runs, not every such curve was filed as active; also: nearly all actives have a fitted effect of over 40% in size)
In short: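 Cell viability is measured by CellTiter-Fluor fluorescence in PGC/ERR cells that receive compounds after a 6-hour attachment period and are then incubated 17.5 hours at 37 C.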

[4] = qHTS assay to identify small molecule antagonists of the estrogen related receptor signaling pathway with the pleiotropic PPARgamma coactivator (PGC) from Tox21 10K library (AID 1224841; call rule not given here; also: actives are mostly falling curves and most rising ones were filed inactive; nearly all actives have a fitted effect of over 50% in size)
In short: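 Cells stably carrying the PGC/ERR reporter, seeded at 2,000 per well, received pin-transferred compounds 6 h post-plating. Exposure lasted 18 h at 37 C. Signal: One-Glo luminescence.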

[5] = qHTS assay to identify small molecule agonists of the hypoxia (HIF-1) signaling pathway - cell viability counter screen (AID 1224844; calls by dose curve; also: nearly all actives have a fitted effect of over 50% in size)
In short: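 Viability counter screen: HRE-bla ME-180 cells plated 5 hrs before compound addition, treated 17 hrs at 37C and 5% CO2, then CellTiter-Glo added after the FRET reporter read; luminescence after 30 min.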

[6] = qHTS assay to identify small molecule agonists of H2AX (AID 1224845; active = well fitted activation curve with a large enough effect in the signal ratio in the repeat runs, not every such curve was filed as active; the % refers to the signal ratio)
In short: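 Wild-type CHO-K1 cells, plated overnight, exposed 3hr at 37C to 15 concentrations (0.76% DMSO final). Lysed, then HTRF anti-pH2AX (S139) cryptate and anti-H2AX-d2 antibodies, 24 hr room temperature; 665/620 nm emission read.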

[7] = qHTS assay to identify small molecule agonists of the hypoxia (HIF-1) signaling pathway (AID 1224846; active = well fitted activation curve with a large enough effect in the signal ratio in the repeat runs, not every such curve was filed as active; the % refers to the signal ratio)
In short: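 Agonist mode reporter screen. ME-180 cells stably expressing bla under HRE control received test compounds in DMSO for 17 hrs (37C, 5% CO2), and beta-lactamase activity was then detected with the CCF4-AM FRET substrate.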

[8] = qHTS assay to identify small molecule agonists of H2AX - cell viability counter screen (AID 1224847; calls by dose curve; also: top concentration of the series differs between compounds; nearly all actives have a fitted effect of over 30% in size)
In short: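 For this counter screen, overnight-attached CHO-K1 cells received test compounds (15 concentrations, 0.76% DMSO final); 3 hr later at 37C, CellTiter-Glo reagent was added and luminescence recorded after 30 min at room temperature.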

[9] = qHTS assay to identify small molecule antagonists of the estrogen related receptor (ERR) signaling pathway from Tox21 library (AID 1224848); also: nearly all actives have a fitted effect of over 50% in size; also: potency is read from the fitted curve at half-maximal effect
In short: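 Quantitative high-throughput format: ERR reporter cells (2,000/well) pre-incubated 6 h, treated 18 h at 37 C with compounds in DMSO alongside positive and negative controls, then read by ONE-Glo luminescence.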

[10] = qHTS assay to identify small molecule agonists of the estrogen related receptor (ERR) signaling pathway from Tox21 library (AID 1224849; calls by dose curve; also: nearly all actives have a fitted effect of over 15% in size); conditions: ERR reporter cell line, ONE-Glo luciferase, 18 h; at 92.4 µM (top of the series) unless noted
In short: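 Quantitative HTS in agonist format: NTP ERR cell line, compounds transferred in DMSO after 6 h plating, 18 h incubation at 37 C, ONE-Glo luminescence endpoint.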

[11] = qHTS RealTime-Glo MT Cell Viability Assay in HepG2 cells - 24 hour (AID 1224867); also: nearly all actives have a fitted effect of over 50% in size
In short: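 qHTS, HepG2, 600 cells/well, RealTime-Glo (NanoLuc + prosubstrate) added with cells; 5 h preincubation; DMSO compound addition; 37 C; luminescence at 0/8/16/24/32/40 h.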

[12] = qHTS RealTime-Glo MT Cell Viability Assay in HEK293 cells - 32 hour (AID 1224868); also: nearly all actives have a fitted effect of over 50% in size; also: potency is read from the fitted curve at half-maximal effect
In short: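 Assay medium contained NanoLuc luciferase plus cell-permeant prosubstrate, added with HEK293 cells at 600 cells/well. After 5 h at 37 C/5% CO2 compounds were added; plates stayed at 37 C for 40 h with serial luminescence reads.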

[13] = A CellTox Green Cytotoxicity Assay to monitor cytotoxicity in HEK293 cells - 0 hour (AID 1224869); also: nearly all actives have a fitted effect of over 50% in size
In short: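 Dead-cell fluorescence measured kinetically: asymmetric cyanine dye, HEK293, 600 cells/well, 5 h settle, 23 nL cpd/DMSO, 37 C, reads 0–40 h every 8 h.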

[14] = qHTS RealTime-Glo MT Cell Viability Assay in HepG2 cells - 40 hour (AID 1224870); also: nearly all actives have a fitted effect of over 50% in size
In short: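 HepG2 cells (600/well) mixed with RealTime-Glo MT reagent, settled 5 h at 37 C/5% CO2 before compound addition. Nonlytic NanoLuc luminescence from viable-cell prosubstrate reduction read repeatedly during 40 h treatment at 37 C.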

[15] = qHTS assay to identify small molecule antagonists of the constitutive androstane receptor (CAR) signaling pathway - cell viability counter screen (AID 1224837); also: nearly all actives have a fitted effect of over 45% in size; also: potency is read from the fitted curve at half-maximal effect
In short: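 Cells are seeded, rested 4 hr at 37 C/5% CO2, dosed with compound (15-point series) and 50 nM CITCO, incubated a further 23 hr, and then CellTiter-Fluor reagent is added before fluorescence is read. The line is HepG2 with stable hCAR and CYP2B6-2.2kb.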

[16] = target: Nuclear receptor subfamily 1 group I member 3 (Homo sapiens) (UniProt Q14994); assay: qHTS assay to identify small molecule antagonists of the constitutive androstane receptor (CAR) signaling pathway (AID 1224838);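 also: HepG2 cells stably expressing hCAR with CYP2B6 luciferase reporter stimulated by CITCO; nearly all actives have a fitted effect of over 40% in size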
In short: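 Luminescence from a CYP2B6-2.2kb promoter reporter in hCAR-expressing HepG2 cells reflects CAR signaling. Cells received compounds at 15 concentrations and 50 nM CITCO (final), then incubated 24 h at 37 C/5% CO2.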

[17] = target: Nuclear receptor subfamily 1 group I member 3 (Homo sapiens) (UniProt Q14994); assay: qHTS assay to identify small molecule agonists of the constitutive androstane receptor (CAR) signaling pathway (AID 1224839);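 also: HepG2 cells stably carrying human CAR and a CYP2B6 luciferase reporter; nearly all actives have a fitted effect of over 15% in size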
In short: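 Readout: firefly luciferase luminescence via ONE-Glo. System: HepG2 double-stable for hCAR and CYP2B6-2.2kb. Conditions: 15-point compound titration, PK11195 at 0.75 uM final, 24 h incubation.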

[18] = target: Thyrotropin receptor (Homo sapiens) (UniProt P16473); assay: qHTS assay to identify small molecule agonists of the thyroid stimulating hormone receptor (TSHR) signaling pathway (AID 1224843; calls by dose curve; also: nearly all actives have a fitted effect of over 45% in size)
In short: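 Agonist-mode screen: TSHR HEK293 cells received test chemicals for half an hour at room temperature, then HTRF cAMP detection reagents for one hour prior to fluorescence measurement. Each chemical ran as a 15-concentration series, triplicated.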

[19] = qHTS assay to identify small molecule agonists of the estrogen related receptor signaling pathway with the pleiotropic PPARgamma coactivator (PGC) from Tox21 10K library (AID 1224842); also: nearly all actives have a fitted effect of over 15% in size
In short: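 PGC/ERR reporter cell line, 2,000 cells per well, incubated 6 h at 37 C before 23 nL compound in DMSO was added. After 18 h at 37 C, One-Glo luminescence read following 30 min at room temperature.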

Nuclear receptor subfamily 1 group I member 3 (Homo sapiens), sequence (Q14994 whole entry, looked up): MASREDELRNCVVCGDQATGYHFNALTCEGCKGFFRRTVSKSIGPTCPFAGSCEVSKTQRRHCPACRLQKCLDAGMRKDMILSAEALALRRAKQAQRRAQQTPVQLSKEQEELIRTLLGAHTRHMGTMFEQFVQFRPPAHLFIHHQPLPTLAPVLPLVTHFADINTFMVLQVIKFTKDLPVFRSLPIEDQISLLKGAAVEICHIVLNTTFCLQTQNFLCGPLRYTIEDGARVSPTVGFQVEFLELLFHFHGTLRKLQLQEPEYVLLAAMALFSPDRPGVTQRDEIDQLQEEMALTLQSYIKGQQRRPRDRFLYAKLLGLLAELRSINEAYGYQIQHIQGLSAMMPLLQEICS
Thyrotropin receptor (Homo sapiens), sequence (P16473 whole entry, looked up): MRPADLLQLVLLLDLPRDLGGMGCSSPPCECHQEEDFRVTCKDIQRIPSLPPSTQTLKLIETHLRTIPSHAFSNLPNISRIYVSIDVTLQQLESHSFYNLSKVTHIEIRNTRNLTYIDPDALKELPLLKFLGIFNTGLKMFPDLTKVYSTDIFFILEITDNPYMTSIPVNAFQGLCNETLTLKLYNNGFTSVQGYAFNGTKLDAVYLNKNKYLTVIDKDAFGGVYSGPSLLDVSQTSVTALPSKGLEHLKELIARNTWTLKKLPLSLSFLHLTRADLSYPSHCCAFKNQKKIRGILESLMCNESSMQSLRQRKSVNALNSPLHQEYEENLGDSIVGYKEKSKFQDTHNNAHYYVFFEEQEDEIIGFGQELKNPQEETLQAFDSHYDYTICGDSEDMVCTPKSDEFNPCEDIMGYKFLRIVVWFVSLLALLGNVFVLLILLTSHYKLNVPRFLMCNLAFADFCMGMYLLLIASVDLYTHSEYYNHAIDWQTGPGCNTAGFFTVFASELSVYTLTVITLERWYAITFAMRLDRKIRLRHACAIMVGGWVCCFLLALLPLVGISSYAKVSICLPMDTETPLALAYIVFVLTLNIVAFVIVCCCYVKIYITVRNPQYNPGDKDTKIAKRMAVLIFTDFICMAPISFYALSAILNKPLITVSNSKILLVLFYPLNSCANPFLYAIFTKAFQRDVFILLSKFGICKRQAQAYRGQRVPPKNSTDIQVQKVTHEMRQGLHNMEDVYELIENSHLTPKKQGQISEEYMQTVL

| SMILES | Potency [1] | Potency [2] | Potency [3] | Potency [4] | Potency [5] | Potency [6] | Potency [7] | Potency [8] | Potency [9] | activity change, positive = activation [10] | Potency [11] | Potency [12] | Potency [13] | Potency [14] | Potency [15] | Potency [16] | Potency [17] | Potency [18] | Potency [19] |
| --- | --- | --- | --- | --- | --- | --- | --- | --- | --- | --- | --- | --- | --- | --- | --- | --- | --- | --- | --- |
| CC(=O)[O][Al][O]C(C)=O | inactive | inactive | inactive | inactive | inactive | inactive | inactive | inactive | inactive | 1.12% | inactive | inactive | inactive | inactive |  |  |  |  |  |
| O=C(O)C(S)C(S)C(=O)O (configuration not stated) | inactive |  | inactive |  | inactive | inactive | inactive | inactive |  |  | inactive | inactive | inactive | inactive | inactive | inactive | inactive | inactive |  |
| Nc1ccccc1S(=O)(=O)c1ccccc1 | inactive |  | inactive |  | inactive | inactive | inactive | inactive |  | -20.8% | inactive | inactive | inactive | inactive | inactive | inactive |  | inactive |  |
| COc1ccc(C)cc1[N+](=O)[O-] | inactive |  | inactive | inactive | inactive | inactive | inactive | inactive | inactive | 4.3% | inactive | inactive | inactive | inactive | inactive | inactive | inactive | inactive | inactive |
| O=[N+]([O-])c1ccc2[nH]ncc2c1 | inactive | inactive | inactive |  | inactive |  | inactive | inactive |  |  | inactive | inactive | inactive | inactive | inactive |  |  | inactive |  |
| Cc1cccc(C)c1NC(=O)CN(CC(=O)O)CC(=O)O | inactive |  | inactive |  | inactive | inactive | inactive | inactive |  |  | inactive | inactive | inactive | inactive | inactive | inactive | inactive | inactive |  |
| CCC(C)c1cc(C(C)(C)C)c(O)c(C(C)(C)C)c1 (configuration not stated) | inactive | inactive | inactive |  | inactive | inactive | inactive | inactive |  |  | inactive | inactive | inactive | inactive | inactive |  |  | inactive |  |
| CN(C)CCN(Cc1ccc(Cl)cc1)c1ccccn1 | inactive |  |  |  | inactive | inactive | inactive | inactive |  |  | inactive | inactive | inactive | inactive | inactive | inactive | inactive | inactive |  |
| O=S(c1cc(Cl)cc(Cl)c1O)c1cc(Cl)cc(Cl)c1O | inactive | inactive | inactive | inactive |  |  |  |  | inactive | -6.01% [at 42.5 µM] | inactive | inactive | inactive | inactive |  | inactive |  | inactive | inactive |
| CC1=CCCC(C)(C)C12CCC(C)O2 (configuration not stated) | inactive | inactive |  |  | inactive | inactive | inactive | inactive |  |  | inactive | inactive | inactive | inactive | inactive |  |  |  |  |
| Cc1cc(N)c2cc(NC(=O)Nc3ccc4nc(C)cc(N)c4c3)ccc2n1 | inactive |  |  |  |  |  |  |  |  |  | inactive | inactive | inactive | inactive | inactive | inactive | inactive |  |  |
| CC(C)Cc1ccc(C(C)C(=O)OCc2ccccn2)cc1 (configuration not stated) | inactive | inactive | inactive |  | inactive |  | inactive | inactive |  |  | inactive |  | inactive | inactive | inactive |  |  |  |  |
| Cc1oc(-c2ccccc2)nc1CCOc1cccc2c1ccn2CCC(=O)O | 30.6 µM (active) | inactive | inactive |  | inactive |  | inactive | inactive |  |  | inactive | inactive | inactive | inactive |  | inactive |  | inactive |  |
| OCc1cc(C(O)CNCCCCCCOCCCCc2ccccc2)ccc1O (configuration not stated) | 10.6 µM (active) | 10.6 µM (active) | inactive | inactive | inactive |  |  | inactive | 21.1 µM (active) | -29.9% [at 42.5 µM] |  | 21.3 µM (active) | inactive |  | 13.3 µM (active) |  |  |  |  |
